# In the library only some 2.3% were active in any assay of this set; here they are far more common.
# CHRM1 PAM – human M1 muscarinic receptor positive allosteric modulators, primary screen, CHO-K1 cells, Fluo-8 calcium fluorescence, 1536-well; Muscarinic acetylcholine receptor M1 (Homo sapiens), P11229; CHO-K1 hM1, ACh EC20; 0% = ACh EC20, 100% = maximal ACh; activation, % at 3 µM; 0.088% of 360,000 active; in the data active = activation above about 19%, passing the limit was not always enough
# Target sequence (P11229 whole entry, looked up): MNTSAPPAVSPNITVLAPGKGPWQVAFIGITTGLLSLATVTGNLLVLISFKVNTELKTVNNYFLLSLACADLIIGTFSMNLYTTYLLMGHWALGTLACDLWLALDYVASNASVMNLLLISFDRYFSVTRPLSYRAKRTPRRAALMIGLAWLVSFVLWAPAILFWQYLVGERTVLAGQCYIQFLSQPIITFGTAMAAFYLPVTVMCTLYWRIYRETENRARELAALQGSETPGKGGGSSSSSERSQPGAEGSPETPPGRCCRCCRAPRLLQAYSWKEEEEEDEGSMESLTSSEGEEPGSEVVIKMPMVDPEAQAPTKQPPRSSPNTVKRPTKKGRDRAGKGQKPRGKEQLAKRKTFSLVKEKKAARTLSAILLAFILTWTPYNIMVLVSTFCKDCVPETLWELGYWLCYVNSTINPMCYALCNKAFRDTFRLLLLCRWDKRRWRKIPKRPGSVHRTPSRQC
# M1 ag parental – counter-screen for M1 agonists: effect in parental CHO-K1 cells. activation, % at 3 µM. AID 602248, 2012. Fluo-8 calcium fluorescence; scaled to maximal ATP response, vehicle zero. 0.48% of 360,000 active; in the data active = activation above about 15%;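 note: untransfected CHO-K1 host cells lacking M1 receptor as counterscreen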
# CHRM1 antagonist – human M1 muscarinic receptor antagonists, primary screen, CHO-K1 cells, Fluo-8 calcium fluorescence, 1536-well. Muscarinic acetylcholine receptor M1 (Homo sapiens), P11229. CHO-K1 hM1, ACh EC80 antagonist. inhibition, % at 3 µM. 1.3% of 360,000 active. AID 588852, 2011;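 active = percent inhibition above its own plate's cutoff, namely the mean of that plate's compound wells plus 3 SD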;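 note: peak over basal fluorescence ratio during 140 s after agonist addition; 0% = ACh EC80 plus DMSO and 100% = DMSO alone without agonist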
# CHO-K1 Ca antag – nonselective inhibitor or artifact in parental CHO-K1 cells | ATP-induced calcium, Fluo-8 fluorescence | inhibition, % at 3 µM | 0.6% of 360,000 active | AID 602250;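 active = inhibition above a per-plate cutoff, the plate's mean sample inhibition plus 3 SD, cut at about 24% in these data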;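 note: 0% = DMSO plus EC80 ATP and 100% = DMSO alone without ATP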
# CHO-K1 Ca PAM – nonselective calcium activators in parental CHO-K1 cells, primary screen, counter-screen for M1 PAM project, cell-based, Fluo-8 calcium fluorescence, full deck, 1536-well; ATP EC20; 0% at ATP EC20, 100% at ATP max; activation, % at 3 µM; 0.02% of 360,000 active; AID 602247, 2012;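 active = activation above the run cutoff, the mean activation of all test compounds plus 3 SD, cut at about 40% in these data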;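 note: peak over basal fluorescence ratio in a 140 s read after ATP addition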
# CHRM1 agonist – human M1 muscarinic receptor agonists, primary screen, Fluo-8 calcium fluorescence, CHO-K1 cells, HTS. AID 588814, 2011. activation, % at 3 µM. 0.33% of 360,000 active. CHO-K1 hM1, agonist mode; 0% DMSO, 100% acetylcholine EC100;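 active = activation above the run's mean compound activation plus 3 SD, cut at about 16% in these data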;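 note: peak over basal fluorescence ratio within a 140 s kinetic read after compound addition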
# Starred values were filed as active, the others as inactive; . = no result shown; ! = not confirmed by another sample.
SMILES,CHRM1 PAM,M1 ag parental,CHRM1 antagonist,CHO-K1 Ca antag,CHO-K1 Ca PAM,CHRM1 agonist
CCCCN(CC(=O)NC1CCCC1)C(=O)C(=O)Nc1ccc2c(c1)OCCO2,0,1,5,-7,18,-4
Cc1ccc(-c2nc(SCC(N)=O)c(C#N)c3c2CCCC3)cc1,4,0,-4,30*,-3,-4
CCCCN1C2=NC(c3ccccc3)CN2c2ccccc21 (centres undefined),-16,4,40*,-8,11,-4
COc1ccc(/C=C(/NC(=O)c2ccco2)C(=O)Nc2ccc(C(=O)O)cc2)cc1,15,0,-16,-12,10,-1
CSc1ccc2c(c1)C(N1CCN(C)CC1)Cc1ccccc1S2 (centres undefined),-22,15*!,79*,11,0,-1
COc1ccc(-n2nnnc2CNC(=O)c2ccc3c(c2)OCO3)cc1,5,0,-5,11,8,-7
O=C(Cc1cccc2ccccc12)N/N=C/c1ccncc1,6,26*,-9,1,6,-4
Cc1ccccc1OCC(=O)N(Cc1ccc(N(C)C)cc1)C1CCS(=O)(=O)C1 (centres undefined),1,1,5,-6,19,-5
CSc1cccc(NC(=S)N(CCCN2CCCC2)Cc2cccs2)c1,-24,3,36*,-18,26,-7
COc1cccc(N2CCN(CC(=O)Nc3ccccc3C(=O)NCCc3ccccc3)CC2)c1,-12,4,22,-4,0,-4
Cn1ccc2c(/C=C/c3ccc(F)cc3)cc3c(c21)C1CCC3C1 (centres undefined),7,1,-9,4,19,-7
COC(=O)c1ccc(C23CC4(C2)[C@H](CN(C)[C@@H]4c2ccccc2)C3c2ccc(Cl)nc2)cc1 (some centres undefined),-35,5,70*,6,11,-7
CCCCN1C2=NCCCN2c2ccccc21,-6,0,12,2,-4,-8
Cc1ccc(NC(=O)c2cc(S(=O)(=O)N3CCOCC3)cn2C)cc1F,3,0,-8,-14,9,-4
CC1(c2nnnn2-c2ccc3c(c2)OCCO3)CCC(=O)N1CCOc1ccccc1 (centres undefined),.,2,.,-16,16,.
COc1cc(CN2C[C@@H](CO)O[C@@H](n3cnc4c(Nc5ccccc5)ncnc43)C2)cc(OC)c1OC,-20,5,33,33*,-15,0
Cc1sc2ncnc(NCC(c3ccccc3)N(C)C)c2c1C (centres undefined),-31,4,57*,7,-17,-11
CCOC(=O)CSc1nc2sc3c(c2c(=O)n1C1CCCCC1)CCN(C)C3,-25,0,24*,1,8,-7
CC1(C(=O)NS(=O)(=O)c2ccc(Cl)cc2)CCN1C(=O)Cc1cccs1 (centres undefined),1,0,-1,-3,2,-3
COc1ccc(CCNC(=O)c2ccc(CS(=O)(=O)c3ccc(Cl)cc3)o2)cc1OC,-25,17*,30*,0,-4,4
CC(C)c1ccc(NC(=O)c2cc(S(=O)(=O)N3CCCCC3)c[nH]2)cc1,1,0,-5,1,2,-6
COc1ccccc1Nc1nc2cc(C)ccc2cc1C#N,15,16*,-1,10,14,-7
Cc1nnc(OCc2nc3ccccc3n2C)c2ccccc12,4,1,-16,25*,-9,0
CCN(CC)CCNc1ccnc2cc(Cl)ccc12,-4,1,-5,-18,8,-14
CC(=O)Nc1ccc(SCC(=O)Nc2ccccc2-c2ccccc2)cc1,-4,1,8,30*,-11,-2
SMILES,CHRM1 PAM,M1 ag parental,CHRM1 antagonist,CHO-K1 Ca antag,CHO-K1 Ca PAM,CHRM1 agonist
Cc1cc(C)nc(/N=C(\N)N2CCCCCC2)n1,-24,0,30*,-2,10,-12
CC(C)CNCC(=O)N1c2ccccc2Sc2ccccc21,-22,1,93*,-2,15,-6
Cc1ccc(C(=O)N(Cc2nnc(-c3ccccc3Cl)o2)C2CC2)o1,4,1,-12,-7,10,-7
CC1(C(=O)NCc2cccc(C(F)(F)F)c2)CCN1C1Cc2ccccc2C1 (centres undefined),-6,0,9,-7,-8,-4
CC(C)(C)c1ccc(NC(=O)Nc2ccc(F)cc2)cc1,-30,16*,49*,36*,-5,-3
CC1=C(C(N)=O)C(c2ccccc2[N+](=O)[O-])n2ncnc2N1 (centres undefined),14,2,-20,-4,14,0
CCN(CC)CCNC(=O)c1ccc(Cl)c(S(=O)(=O)Nc2ccc(Cl)cc2)c1,0,1,-3,-13,18,-7
NC(=O)c1ccsc1NC(=O)COC(=O)CCc1ccccc1,-18,16*,23,6,-4,6
COc1cc(CC(=O)N(C)CC(=O)Nc2ccc(Cl)c(C(F)(F)F)c2)cc(OC)c1OC,-1,6,6,-2,4,-10
COc1ccc(OC)c(/C=C2/Sc3ccccc3C2=O)c1,-14,38*,31,35*,-6,25*
O=C(Nc1cccc2[nH]c([C@H]3C[C@H](O)[C@@H](CO)O3)nc12)NC(c1ccccc1)c1ccccc1,-5,0,2,-1,4,-2
CCc1c(C#N)c(SCCC(=O)Nc2ccc(F)cc2)nc2c1C(=O)CC(C)(C)C2,-18,3,38*,2,0,0
COc1ccc(-n2nc(C(=O)NCC(=O)N3CCN(c4ccccn4)CC3)c3ccccc3c2=O)cc1OC,-13,5,37*,8,-12,-5
CCN1/C(=C/c2ccc3cc(C)ccc3[n+]2CC)Sc2ccccc21,-19,36*,66*,58*,-8,47*
COC(=O)c1cccc(NC(=O)NC(=O)c2ccc(Cl)cc2)c1,8,1,-18,-17,25,-1
COc1ccccc1CNC(=O)COC(=O)c1n[nH]c2ccccc12,-5,0,13,21,-7,0
COc1ccc(CC(=O)NC(=S)Nc2cccc(C)c2)cc1,1,13,4,-12,16,26*
Oc1ccc(Br)cc1Cn1nnc2ccccc21,7,5,4,4,7,7
Cc1ccc(NC(=O)C(C)OC(=O)c2ccc(NC(=O)CC#N)cc2)cc1S(=O)(=O)N1CCOCC1 (centres undefined),-3,0,2,-1,-11,-3
CCOC(=O)c1oc2ccc(Br)cc2c1COC(=O)C1=COCCO1,-25,0,57*,-12,-14,-7

# Screening data: PubChem, The Scripps Research Institute Molecular Screening Center
